High-throughput results deposited in PubChem by National Center for Advancing Translational Sciences (NCATS).
Shown are actives, neighbours in structure and some others; about 18% of the full set was active somewhere.
PLK1 PBD block – PLK1 (human) polo-box domain binding inhibition. Plk1 PBD binding of FITC phosphopeptide, fluorescence polarization. P53350. Potency, µM, inactives show max response, negative = inhibition, most hits filed as inhibitors. hit rate 2.8% among 360,000; also: series mostly up to about 57 µM; nearly all actives have a fitted effect of over 65% in size
Target sequence (P53350 whole entry, looked up, the tested form may be a part): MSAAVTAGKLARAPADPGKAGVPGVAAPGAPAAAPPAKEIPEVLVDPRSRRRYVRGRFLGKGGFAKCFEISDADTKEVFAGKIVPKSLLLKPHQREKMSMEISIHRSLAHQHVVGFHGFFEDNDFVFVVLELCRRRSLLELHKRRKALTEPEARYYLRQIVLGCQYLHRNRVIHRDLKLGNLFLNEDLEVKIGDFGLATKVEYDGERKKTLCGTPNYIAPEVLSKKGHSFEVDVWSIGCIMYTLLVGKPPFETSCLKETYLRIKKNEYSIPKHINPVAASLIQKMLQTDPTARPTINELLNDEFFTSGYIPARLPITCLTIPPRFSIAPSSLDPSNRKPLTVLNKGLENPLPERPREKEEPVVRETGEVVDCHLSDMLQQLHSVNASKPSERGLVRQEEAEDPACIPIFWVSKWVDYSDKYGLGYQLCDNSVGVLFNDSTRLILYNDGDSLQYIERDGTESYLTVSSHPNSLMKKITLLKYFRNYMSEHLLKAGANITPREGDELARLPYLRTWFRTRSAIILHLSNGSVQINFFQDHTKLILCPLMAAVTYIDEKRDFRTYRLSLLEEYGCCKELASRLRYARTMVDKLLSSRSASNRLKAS
VDR inh – inhibitors of human vitamin D receptor; P11473; VDR-SRC2-3 peptide fluorescence polarization, 2 h; Potency, µM, for inactives: max response, negative = inhibition, usual class: inhibitors; hit rate 0.93% among 400,000; AID 504847
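Fluorescence polarization assay of small-molecule disruption of VDR binding to coregulator peptide SRC2-3. Compounds and controls pin-transferred, then read after 2 h incubation at ambient room temperature.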
TDP1 block – inhibitors of human tyrosyl-DNA phosphodiesterase TDP1; Q9NUW8; recombinant TDP1, AlphaScreen DNA substrate cleavage; Potency, µM (top dose mostly 130 µM), without a hit: at the top dose activity change, negative = inhibition, hits mostly inhibitors; hit rate 0.28% among 350,000; AID 485290; also: nearly all actives have a fitted effect of over 40% in size
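Enzyme-compound mixtures sat 15 min at room temperature, followed by a 5 min reaction with 15 nM final substrate and 10 min with AlphaScreen beads. Recombinant human Tdp1 was used at 1 nM final.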
TDP1 cell CPT – DT40-hTDP1 cell growth loss with CPT | Potency, µM (top dose mostly 46.2 µM), without a hit: top-dose activity change, negative = growth inhibition, most hits filed as inhibitors | chicken DT40 Tdp1-/-;hTDP1 cells + 20 nM CPT, ATP luminescence, 48 h | hit rate 12% among 420,000 | AID 686979; also: nearly all actives have a fitted effect of over 55% in size
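Cell growth measured by CellTiter-Glo luminescence after a minimum 48 h, 37 C compound exposure with 20 nM CPT in Tdp1-knockout DT40 cells stably expressing hTDP1, seeded 400/well; qHTS titration format.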
DT40 TDP1 no CPT – qHTS for Inhibitors of human tyrosyl-DNA phosphodiesterase 1 (TDP1): qHTS in cells in absence of CPT | DT40 Tdp1-/- hTDP1 cells, no CPT, ATP luminescence, 48 h | AID 686978, 2013 | hit rate 15% among 420,000 | Potency, µM (top dose mostly 46.2 µM), for inactives: at the top dose activity change, negative = growth inhibition, actives largely listed as inhibitors; also: nearly all actives have a fitted effect of over 55% in size
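Compound effects on proliferation are scored in DT40 Tdp1-/-;hTDP1 cells in the absence of CPT. ATP levels (CellTiter-Glo luminescence) are recorded after a ≥48 hr, 37 °C incubation.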
GCN5L2 inh – GCN5L2 (KAT2A) acetyltransferase inhibition | AID 504327 | hit rate 0.21% among 390,000 | GCN5L2 HAT assay, ThioGlo1 CoA-SH fluorescence | Potency, µM (doses to about 58.9 µM), for inactives: top-dose activity change, negative = inhibition, most hits filed as inhibitors
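Fluorescence readout, Ex340nm/Em540nm: ThioGlo1 (50uM final) reacts with free CoA thiol released as 20nM GCN5L2 acetylates H3(1-25) peptide (75uM) using acetyl-CoA (70uM). Compound and enzyme sat 15 min beforehand; 20 min room-temperature reaction.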
* hit, by the source's call; u = inconclusive; x = not tested or not shown; [ ] = remark or other dose. Calls follow the shape of the dose curve; as a rule, active = well fitted curve in the direction sought with a large enough effect; inconclusive = small, poorly fitted or top-dose-only effect, or another doubt; inactive = no such curve, though single readings can be large; an effect the other way counts as inactive or inconclusive. % is scaled to controls: 0 for no effect and ±100 for the full control effect; potency is read from the fitted curve at half-maximal effect.

SMILES	PLK1 PBD block	VDR inh	TDP1 block	TDP1 cell CPT	DT40 TDP1 no CPT	GCN5L2 inh
C=C1CCN(C(Cc2ccccc2)C(=O)NCc2ccc(Cl)c(Cl)c2)S(=O)(=O)c2ccccc21 (stereo unspecified)	x	9%	0%	x	x	x
COc1cc(NC(=O)c2ccco2)c(OC)cc1NC(=O)c1cc(OC)c(OC)c(OC)c1	-3%	-9%	-6%	u	21µM*	-2%
Cc1cc(C)n(-c2cc(N3CCN(C(=O)c4cccc(Br)c4)CC3)ccc2[N+](=O)[O-])n1	-21%	0%	8%	u	21µM*	-1%
C=C(C)COc1ccc(-c2n[nH]c(C)c2Oc2ccccc2OC)c(O)c1	-4%	12%	7%	15µM*	u	-15%
CCOc1ccc(NC(=O)CCSc2nc(-c3ccc4c(c3)OCO4)cc(C(F)(F)F)n2)cc1	x	-5%	4%	x	x	-10%
COc1ccc(NC(=O)C2(C)CCN2Cc2ccc(SC)cc2)cc1OC (stereo unspecified)	3%	x	x	16µM*	u	x
COc1ccc(C2CC3(CC(C)(C)NC(SC)=N3)Oc3cc(O)cc(C)c32)cc1 (stereo unspecified)	-1%	3%	0%	4.6µM*	5.2µM*	0%
O=C(NC(=S)NC12CC3CC(CC(C3)C1)C2)c1ccc(F)cc1	-12%	-17%	7%	u	23µM*	-3%
Cc1ccc(NC(=O)c2ccc(OC(=O)COc3ccc(Cl)cc3C)cc2)cc1	-2%	-16%	5%	3%	11%	-3%
CCCNc1nc2c(c(=O)n(C)c(=O)n2C)n1CCC(C)C	-11%	-11%	0%	16µM*	16µM*	-4%
O=C(NN1C(=O)c2ccccc2NC1c1ccco1)c1ccccc1 (stereo unspecified)	-10%	3%	0%	-5%	2%	-2%
CCc1nc(SCC(=O)N2c3ccccc3Sc3ccccc32)c2ccccc2n1	-4%	-3%	5%	u	15µM*	2%
COc1ccc2nc(Cl)cc(Cl)c2c1	-4%	-8%	2%	-2%	8%	-1%
O=C(c1cccc(C(F)(F)F)c1)C1CCCN(C(=O)CCn2cnnn2)C1 (stereo unspecified)	-4%	-1%	x	2%	-10%	-2%
O=C(CS(=O)(=O)c1ccccc1)c1cc2cc(F)ccc2oc1=O	15µM*	18%	4%	u	u	-10%
O=C(Nc1ccc(-c2ccccc2)cc1)c1ccccc1	1%	-12%	x	u	-23%	-10%
Cc1cc(C(=O)CSc2nnc(N)s2)c(C)n1CCc1ccc(Cl)cc1	-3%	-3%	4%	9.2µM*	u	0%
CCCSc1nc(=O)c2c(n1C)NC(=O)CC2c1cccc(F)c1F (stereo unspecified)	x	6%	u	-5%	-9%	-1%
O=C(NC1CC(=O)N(c2ccccc2)C1)C1CC1 (stereo unspecified)	-2%	1%	-7%	-9%	-3%	0%
COc1ccccc1NC(=O)C1=C(C)Nc2nc(SCc3ccccc3Cl)nn2C1c1ccncc1 (stereo unspecified)	x	1%	6%	-1%	-4%	0%
CSc1ncc(C(=O)Nc2ccc(F)cc2F)c(-c2ccccc2)n1	x	5%	5%	-3%	-19%	-15%
COc1ccc(C(C)(NC(C)=O)c2nc(-c3cccc4cccnc34)cs2)cc1 (stereo unspecified)	-8%	x	x	21µM*	23µM*	x
COc1ccc(OC)c(NC(=O)CCC(=O)Nc2nnc(C(C)C)s2)c1	-16%	-8%	5%	-5%	-7%	-9%
COc1ccc(CCNC(=O)c2cc(=O)c3cc(C)ccc3o2)cc1	-12%	-11%	7%	23µM*	13µM*	-7%
Cc1ccc(S(=O)(=O)N[C@H](C(=O)NCC2CCC(C(=O)O)CC2)C(C)C)cc1 (stereo partly specified)	1%	-1%	x	11%	1%	-17%
COc1ccc(-c2cnc3c(NC(C)=O)cc(-c4ccccc4CN(C)C)cn23)cc1OC	-15%	x	x	u	u	x
O=C(NCc1ccccc1)C(c1ccccc1)n1c(-c2ccccn2)nc2ccccc21 (stereo unspecified)	-14%	x	x	-24%	-25%	x
Cc1ccc(NC(=O)CN2C(=O)CCc3cc(S(=O)(=O)N4CCCCC4)ccc32)cc1C	x	4%	4%	u	21µM*	32%
